Columns and labels:
[1] = system: Madurella mycetomatis MM55; conditions: 7 days
[2] = system: Madurella mycetomatis MM55; test: IC90; higher = less potent; conditions: 7 days
[3] = system: Madurella mycetomatis MM55; test: percent growth relative to solvent control; higher = less inhibition, active = 20 or less; conditions: 100 µM; 7 days

C[C@H](c1ccc2c(c1)CCCC2)N(C)c1ncc2c(N)nc(N)nc2n1
IC50 [1]: 63.7 µM
IC90 [2]: 91 µM
percent growth [3]: -2.94% (active)

Nc1nccc2ccc(Oc3ccncc3)cc12
percent growth [3]: 71.5% (inactive)

COc1ccc(OC)c(NCc2ccc3nc(N)nc(N)c3c2Cl)c1
IC50 [1]: 2.3 µM
IC90 [2]: 4.7 µM
percent growth [3]: -0.467% (active)

c1ccc(Oc2ccc(-c3cc(C4CCOCC4)[nH]n3)cc2)cc1
IC50 [1]: 35.6 µM
IC90 [2]: 57 µM
percent growth [3]: 4.02% (active)

CCCn1c(CNc2ccccc2O)nc2ccccc21
percent growth [3]: 91.1% (inactive)

COc1cccc(OC)c1C(=O)Nc1ccc(Cl)c(-c2nc3ccccc3s2)c1
percent growth [3]: 78.4% (inactive)

COc1cccc(-n2nnnc2S(C)(=O)=O)c1
IC50 [1]: 59.9 µM
IC90 [2]: 92.6 µM
percent growth [3]: 1.2% (active)

C[C@@H]1[C@H](O)[C@@H](C)/C=C/C=C/C=C/C=C/C=C/C=C/C=C/[C@H](O[C@@H]2O[C@H](C)[C@@H](O)[C@H](N)[C@@H]2O)C[C@@H]2O[C@](O)(C[C@@H](O)C[C@@H](O)[C@H](O)CC[C@@H](O)C[C@@H](O)CC(=O)O[C@H]1C)C[C@H](O)[C@H]2C(=O)O
IC50 [1]: 9.7 µM
IC90 [2]: 20.1 µM
percent growth [3]: 7.03% (active)

Cc1ccc(NC(=O)CC2COc3ccccc3O2)cc1Cl (stereo not given)
IC50 [1]: 51.9 µM
IC90 [2]: 91.3 µM
percent growth [3]: 1.24% (active)

COc1cccc(CC(=O)N2CCC(n3c(C)nc4ccc(F)cc43)CC2)c1
percent growth [3]: 118% (inactive)

Cc1cnc(N2CCN[C@@H](Cc3ccccc3)C2)nc1Oc1ccc(-n2ccnc2)cc1
IC50 [1]: 10.7 µM
IC90 [2]: 20.8 µM
percent growth [3]: 3.67% (active)

NCCN(C(=O)c1ccc(Cl)cc1Cl)c1ccc(OCc2ccc(Cl)cc2)cc1
IC50 [1]: 10.5 µM
IC90 [2]: 17.9 µM
percent growth [3]: 4.52% (active)

CCCn1c(NC(=O)c2ccc3ccccc3n2)nc2ccccc21
IC50 [1]: 3.7 µM
IC90 [2]: 9.85 µM
percent growth [3]: -3.5% (active)

O=C(NCc1cc(Cl)cc(Cl)c1)c1c(C(F)(F)F)nc2ccccn12
percent growth [3]: 107% (inactive)

O=C(Nc1cccc(-c2ccc(NCCCN3CCCC3)nc2)c1)c1ccccc1
IC50 [1]: 53.1 µM
IC90 [2]: 90.9 µM
percent growth [3]: -1.11% (active)

CC1=NN(c2nc3ccccc3s2)C(=O)C1Cc1cccc2ccccc12 (stereo not given)
IC50 [1]: 62.1 µM
IC90 [2]: 93 µM
percent growth [3]: 1.31% (active)

Cc1cc(NCCc2ccccc2)nc(NC(=N)Nc2ccc(Cl)cc2)n1
IC50 [1]: 10.4 µM
IC90 [2]: 18.8 µM
percent growth [3]: -1.87% (active)

CN1CCCC1CCO[C@](C)(c1ccccc1)c1ccc(Cl)cc1 (stereo not given in full)
IC50 [1]: 9.85 µM
IC90 [2]: 18.3 µM
percent growth [3]: -0.386% (active)

CC(C)(C)n1nc(Cc2ccc(F)c(Cl)c2)c2c(N)ncnc21
IC50 [1]: 62 µM
IC90 [2]: 93 µM
percent growth [3]: 1.18% (active)

FC(F)(F)c1cccc(-c2nc3c(NCc4ccncc4)nccc3[nH]2)c1
percent growth [3]: 72.4% (inactive)

c1ccc(Oc2ccc(-c3cncc(-c4ccc5[nH]ccc5c4)n3)cc2)cc1
percent growth [3]: 92.6% (inactive)

OC[C@H]1O[C@@H](n2c3ccc(Cl)cc3c3c(-c4cc5ccccc5o4)ncnc32)C(O)[C@H]1O (stereo not given in full)
percent growth [3]: 121% (inactive)

CC1CCCCN1C(=O)NCCc1coc(-c2ccc(F)cc2)n1 (stereo not given)
percent growth [3]: 70% (inactive)

Clc1ccc(-n2cc(COc3ccnc4ccccc34)nn2)cc1
percent growth [3]: 63% (inactive)

CNc1cc(C)nc(C2CN(C(=O)c3n[nH]c4ccccc34)CCO2)c1 (stereo not given)
percent growth [3]: 103% (inactive)

COc1cc(-c2cc(-c3ccc(S(C)(=O)=O)cc3)cnc2N)ccc1O
percent growth [3]: 11.2% (active)

Cc1ccc(S(=O)(=O)N2CCN(C(=O)c3cc(-c4ccccc4)[nH]n3)CC2)cc1
percent growth [3]: 146% (inactive)

NC(=O)c1cc(Br)ccc1OCCOc1ccccc1
percent growth [3]: 92.8% (inactive)

Cc1cc(C(=O)Nc2cnn(Cc3ccc(Cl)cc3Cl)c2)no1
percent growth [3]: 121% (inactive)

Cc1cc(Nc2ccc(C(F)(F)F)cc2)n2ccnc2n1
percent growth [3]: 77.4% (inactive)

CN1CCN(S(=O)(=O)c2ccc(-c3ccc4c(Nc5ncc(Cl)cn5)ccnc4c3)cc2)CC1
percent growth [3]: 98.9% (inactive)

NC(=O)c1cc(-c2ccsc2)ccc1OCCOc1ccccc1
percent growth [3]: 103% (inactive)

CC1(C)Cc2c(c(N3CCOCC3)nc3snc(Br)c23)CO1
percent growth [3]: 78.9% (inactive)

CCC(C)NC(=O)c1ccc(NC(=O)C2(c3ccccc3)CCCC2)cc1 (stereo not given)
percent growth [3]: 96.7% (inactive)

O=C(C1CCCCC1)N1CC(=O)N2CCc3ccccc3C2C1 (stereo not given)
percent growth [3]: 92.7% (inactive)

CCOC(=O)NC(=O)c1ccsc1NC(=O)c1nc2ccccc2s1
percent growth [3]: 78.6% (inactive)

Cc1[nH]c2cc(F)cc(F)c2c(=O)c1-c1ccc(Oc2ccc(OC(F)(F)F)cc2)cc1
percent growth [3]: 95.7% (inactive)

Cc1cc(O)nc(-n2nc(C)cc2C)n1
percent growth [3]: 66.4% (inactive)

CCCCN(CCCC)c1c(C#N)cc(S(=O)(=O)Nc2ccccc2)cc1C#N
percent growth [3]: 85.7% (inactive)

CCn1cnc2c(Nc3cc(F)cc(F)c3)nc(C#N)nc21
percent growth [3]: 95.2% (inactive)

CNC(=O)C1Cc2c([nH]c3cc(Cl)ccc23)C2(CCN(CCc3ccccc3)CC2)N1 (stereo not given)
percent growth [3]: 70% (inactive)

CCN(CC)S(=O)(=O)c1ccc(C(=O)Nc2cc(C)nn2-c2nc(C)c(C)c(=O)[nH]2)cc1
percent growth [3]: 63% (inactive)

CC(=O)NCC1CN(c2ccc(-c3ccc(CO)cc3)c(F)c2)C(=O)O1 (stereo not given)
percent growth [3]: 112% (inactive)

CCC(=O)Nc1ccccc1C(=O)Nc1ccccn1
percent growth [3]: 62.5% (inactive)

CC(C)(C)n1nc(Cc2cccc3ccccc23)c2c(N)ncnc21
percent growth [3]: 69.6% (inactive)

Nc1ncnc2c1ncn2C[C@@H](O)[C@@H](O)C(=O)O
percent growth [3]: 134% (inactive)

O=C(NCCc1c[nH]c2ccccc12)c1cc2ccccc2oc1=O
percent growth [3]: 109% (inactive)

CC(=O)NCC1CN(c2ccc(-c3ccc(CNCc4cn[nH]n4)cc3)c(F)c2)C(=O)O1 (stereo not given)
percent growth [3]: 125% (inactive)

CNC(=O)CNc1nc(-c2ccccn2)nc2scc(-c3ccccc3)c12
percent growth [3]: 30.8% (inactive)

O=C1Nc2ccc(Br)cc2C12NCCc1c2[nH]c2ccccc12 (stereo not given)
percent growth [3]: 63.6% (inactive)

Cc1cc(NC(=O)c2ccc(Oc3ccc(Cl)cc3O)o2)no1
percent growth [3]: 135% (inactive)

c1cc(C2=NCCN2)cc(-c2cc(-c3ccc(C4=NCCN4)cc3)no2)c1
percent growth [3]: 73.8% (inactive)

CN(C)CCNC(=O)N1CCCN(c2ncnc3cc(-c4ccccc4)sc23)CC1
percent growth [3]: 64.5% (inactive)

CC1CCCN(C(=O)C(C)Nc2cc(Cl)ccc2N2CCOCC2)C1 (stereo not given)
percent growth [3]: 53.8% (inactive)

O=C(N[C@H](Cc1ccccc1)C(=O)Nc1ccccc1N1CCOCC1)c1cccs1
percent growth [3]: 36.5% (inactive)

O=C(NC1CC1)c1ccc(N2CCC(Cc3ccccc3)CC2)nc1
percent growth [3]: 104% (inactive)

CNC(=O)C1Cc2ccccc2N1C(=O)Cc1ccc(F)cc1 (stereo not given)
percent growth [3]: 116% (inactive)

From the supplement of paper PMC5940239
